# PubChem BioAssay (NCI)
# The panel holds about 83,000 compounds, 20% with a hit somewhere; the sample as a whole holds those more often.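 Single-dose data. Exposure time 48 hours. Values below 10 considered active.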 Unmarked numbers belong to inactive results. Activity calls are given as the source filed them.
# Tested on: CCRF-CEM leukemia
# Assay: NCI-60 one-dose screen, 48 h (100 = growth as untreated, 0 = no growth, -100 = all killed)
# Settings: 10 µM
row,Structure (SMILES),growth
1,Cc1ccc(C(=O)N/C(=C2/OCCN2C)[P+](c2ccccc2)(c2ccccc2)c2ccccc2)cc1,73.5%
2,CN(C)c1ccc(/C=C/c2nc3ccccc3c(=O)n2CC(=O)Nc2ccc(Cl)cc2)cc1,88.6%
3,Cc1ccc(CNC(=O)Cc2ccc3c(c2)CN(C2CCC(=O)NC2=O)C3=O)cc1 (configuration not stated),8.32% (active)
4,Cc1ccn2c(C(=O)c3ccccc3)cc(-c3cc(-c4ccc(N(C)C)cc4)c(C#N)c(N)n3)c2c1,96.5%
5,CCOP(=O)(OCC)O[C@H]1CCC(=O)[C@@H]2[C@H]1[C@H]1C[C@@H]3[C@@]4(C)CCCC(C)(C(=O)OC)[C@@H]4CC[C@@]23C=C1C(C)C (some centres not stated),55.1%
6,C#CCNC(=O)CCC(=O)OC[C@]12CC[C@@H](C(=C)C)[C@@H]1C1CC[C@@H]3[C@@]4(C)CCCNC(C)(C)[C@@H]4CC[C@@]3(C)[C@]1(C)CC2 (some centres not stated),-13.2% (active)
7,C/C(=N\N=C\c1ccc(N(C)C)cc1)c1ccc2c(c1)Nc1ccccc1S2,59.5%
8,O=C(Nc1ccc(Cl)c([N+](=O)[O-])c1)Nc1ccc(Cl)c([N+](=O)[O-])c1,14.2%
9,COc1ccc(CN2[C@H](C(=O)NCc3ccc(C(=O)NO)cc3)Cc3c([nH]c4ccccc34)[C@H]2C2CC2)cc1,28.8%
10,O=C(NO)c1ccc(CNC(=O)[C@H]2Cc3c([nH]c4ccccc34)[C@H](c3ccc(Cl)cc3)N2)cc1,17.4%
11,O=C(Cn1nc(-c2ccccc2)ccc1=O)NN1C(=O)c2ccccc2C1=O,102%
12,OCc1[nH]nc2cc(Nc3ncc4ccc(Br)c(OC5CCC(O)CC5)c4n3)ccc12 (configuration not stated),0.234% (active)
13,COc1cc2c3c(n(CCCNCCO)c(=O)c2cc1OC)-c1nc2c(cc1C3=O)OCO2,8.64% (active)
14,COc1ccc(CN2[C@H](C(=O)NCCCCCCC(=O)NO)Cc3c([nH]c4ccccc34)[C@H]2C2CC2)cc1,19.7%
15,COc1ccc(C2N(c3ccc(Br)cc3)N=C(C(C)=O)N2[C@H]2[C@H](OC(C)=O)O[C@H](COC(C)=O)[C@@H](OC(C)=O)[C@@H]2OC(C)=O)cc1 (some centres not stated),78.8%
16,CN1C(=O)N(C)C2SC(N/N=C/c3cccs3)=NC21 (configuration not stated),20.3%
17,Cc1cc(C)nc(/N=C(\N)Nc2ccc(S(=O)(=O)Nc3nc(C)cc(C)n3)cc2)n1,96.2%
18,O=C(Cc1ccc2c(c1)CN(C1CCC(=O)NC1=O)C2=O)NCCc1ccccc1 (configuration not stated),10.6%
19,CCNCCCn1c2c(c3cc(OC)c(OC)cc3c1=O)C(=O)c1cc3c(nc1-2)OCO3,0.158% (active)

row,Structure (SMILES),growth
1,O=C(CNc1nc(-c2ccccc2)cs1)Nc1ccc(Cl)cc1[N+](=O)[O-],11.1%
2,Cc1ccc2nc(-c3ccc(-c4nnc(SCC(=O)Nc5ccc(Cl)cc5)o4)cc3)[nH]c2c1,58.8%
3,Cc1ccc(C(=O)NNC(=O)CSc2nc3ccccc3c(=O)[nH]2)cc1,98.8%
4,CN(C)CCNC(=O)OCCCCOc1cc(O)c2c(=O)cc(-c3ccccc3)oc2c1,-5.67% (active)
5,CCCCSc1nc(Nc2ccc(/C(C)=N/NC(N)=S)cc2)c(C#N)c(-c2ccccc2)n1,49.2%
6,O=c1[nH]c2ccccc2cc1CSc1ccc(Nc2nccc(-c3ccc4c(c3)OCO4)n2)cc1,98.4%
7,COc1cc2oc(-c3cccc(C(=O)Nc4ccc(Cl)cc4)c3)cc(=O)c2c(OCCNC(=O)CNC(=O)OC(C)(C)C)c1OC,49.4%
8,Cc1ccc2nc(-c3ccc(-c4nnc(SCC(=O)Nc5ccc(Br)cc5)o4)cc3)[nH]c2c1,38.2%
9,COc1ccc(CN2[C@@H](C(=O)NCc3ccc(C(=O)NO)cc3)Cc3c([nH]c4ccccc34)[C@@H]2C)cc1,15.8%
10,O=C(CNc1nc(-c2ccccc2)cs1)Nc1cccc(Cl)c1,26.3%
11,NS(=O)(=O)c1ccc(NC(=O)CSc2ccc(-c3ccc(Cl)cc3)nn2)c(Br)c1,83.7%
12,Clc1ccc2c(N/N=C/c3c[nH]c4ccc(Br)cc34)ccnc2c1,-7.03% (active)
13,Cc1ccc(-c2ccc(SCC(=O)Nc3ccc(S(N)(=O)=O)cc3Br)nn2)cc1,93.4%
14,CC(=O)Nc1ccc(-c2cn(-c3cccc(C(=O)Nc4cccc(OC(F)(F)F)c4)c3)nn2)cn1,98.1%
15,CCOC(=O)N/C(=C1/OCCN1C)[P+](c1ccccc1)(c1ccccc1)c1ccccc1,67.5%
16,O=C(NO)c1ccc(CNc2nc(-c3ccccc3)c3ccccc3n2)cc1,15%
17,Cc1cc(C)nc(NS(=O)(=O)c2ccc(N/C(N)=N/c3nccc(-c4cccs4)n3)cc2)n1,95%
18,COc1cnc2c(c1)C(=O)c1c-2n(CCCNCCO)c(=O)c2cc(OC)c(OC)cc12,12.8%
